Test results taken from PubChem BioAssay (NCATS).
Inconclusive results are not listed. The source made the active and inactive calls. Calls follow the shape of the dose curve; as a rule, active = well fitted curve in either direction with a large enough effect (not every such curve was filed as active); inconclusive = small, poorly fitted or top-dose-only effect, or another doubt; inactive = flat fitted curve, though single readings scatter.

Target: Mitogen-activated protein kinase 10 (Mus musculus) (UniProt Q61831)
Assay: JNK3 AlphaScreen Assay (AID 530);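 also: kinase came from lysate of stimulated human HepG2 cells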
Conditions: JNK3 lysate, c-Jun phosphorylation; series mostly up to 57.1 µM
Method in brief: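 JNK3 came from HepG2 lysates pre-activated with IL-1beta and TNF-alpha and phosphorylated biotinylated GST-cJun (1-79) at 10 uM ATP, pH 7.6, room temperature. Compounds were titrated. AlphaScreen signal used anti-phospho-cJun (Ser73) antibody.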

Question: `CCCn1c(-c2ccc(F)cc2)nc2c(NCCN3CCOCC3)nc(C)nc21` was tested. Which outcome did it give?
Answer: inactive

Question: For `CCCn1c(-c2ccc(F)cc2)nc2c(NCCN3CCSCC3)nc(C)nc21`, which outcome is on record?
Answer: inactive

Question: With `CCCCNc1nc(C)nc2c1nc(-c1ccccc1)n2CCN1CCCCC1` as the compound, how does the outcome read?
Answer: inactive

Question: `Cc1nc(Nc2ccccc2)c2nc(-c3ccccc3)n(CCN3CCOCC3)c2n1` was tested. Which outcome did it give?
Answer: inactive

Question: For `Cc1nc(NCc2ccccc2)c2nc(-c3ccccc3)n(CC(C)(C)CN(C)C)c2n1`, which outcome is on record?
Answer: inactive

Question: Which outcome does the source give for `CCCCNc1nc(C)nc2c1nc(-c1ccccc1)n2CCN1CCCC1` here?
Answer: inactive

Question: For `Cc1nc(NC2CCCCC2)c2nc(-c3ccccc3)n(C(C)CN(C)C)c2n1` (stereo unspecified), which outcome is on record?
Answer: inactive

Question: `CCCn1c(-c2ccc(F)cc2)nc2c(NC(C)CCCN(CC)CC)nc(C)nc21` (stereo unspecified) was tested. Which outcome did it give?
Answer: inactive

Question: `CCCn1c(-c2ccc(F)cc2)nc2c(N3CCN(CCC(=O)OCC)CC3)nc(C)nc21` was tested. Which outcome did it give?
Answer: inactive

Question: Which outcome does the source give for `Cc1nc(NCc2ccccc2)c2nc(-c3ccccc3)n(CCCN3CCOCC3)c2n1` here?
Answer: inactive

Question: `CCN(CC)CCCC(C)n1c(-c2ccccc2)nc2c(N(CCOC)CCOC)nc(C)nc21` (stereo unspecified) was tested. Which outcome did it give?
Answer: inactive

Question: Which outcome does the source give for `COCCNc1nc(C)nc2c1nc(-c1ccccc1)n2C1CCN(Cc2ccccc2)C1` (stereo unspecified) here?
Answer: inactive

Question: For `CCCn1c(-c2ccc(F)cc2)nc2c(NCC(C)(C)CN(C)C)nc(C)nc21`, which outcome is on record?
Answer: inactive

Question: How did the outcome turn out when `CCN(CC)CCCC(C)n1c(-c2ccccc2)nc2c(NC3CCCCC3)nc(C)nc21` (stereo unspecified) was run?
Answer: inactive

Question: Which outcome does the source give for `Cc1nc(NCc2ccccc2)c2nc(-c3ccccc3)n(C(C)CN(C)C)c2n1` (stereo unspecified) here?
Answer: inactive

Question: How did the outcome turn out when `CCN1CCCC1Cn1c(-c2ccccc2)nc2c(N(CCOC)CCOC)nc(C)nc21` (stereo unspecified) was run?
Answer: inactive
